Reference: PubChem BioAssay (NCI)
About 83,000 compounds went through this panel and 20% of them were active in at least one assay; those are over-represented in the sample as a whole.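 For each line, cells grew in 96-well plates with the test compound present at a single concentration for 48 hours.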 The source made the active and inactive calls. The calls were made as follows: active = growth percent below 10; inactive = the rest.

Each compound was assayed on HL-60(TB) leukemia (assay: NCI-60 one-dose screen, 48 h (100 = growth as untreated, 0 = no growth, -100 = all killed)). Conditions: 10 µM unless noted.

| SMILES | growth |
| --- | --- |
| Cc1cc(N2CCOCC2)nc(N(CCCNc2ccnc3cc(Cl)ccc23)Cc2ccco2)n1 | -26.3% (active) |
| CSc1nc2ccc(C)cc2cc1/C=N/O | 91.6% (inactive) |
| CC[C@@H]1OC(=O)[C@H](C)[C@@H](O[C@H]2C[C@@](C)(OC)[C@@H](O)[C@H](C)O2)[C@H](C)[C@@H](O[C@@H]2O[C@H](C)C[C@H](N(C)C)[C@H]2O)[C@](C)(O)C[C@@H](C)[C@@H]2N[C@@H](COCCOC)O[C@H]([C@H]2C)[C@]1(C)O | 94.2% (inactive) |
